HIF-2a inh: HIF-2a reporter inhibitors, primary screen, luminescence, 786-0 RCC cells | 786-0 RCC cells HIF-2a reporter, luciferase luminescence, overnight | inhibition, % at 18.8 µM | actives 0.72% (n = 360,000) | AID 624352, 2012;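 active means inhibition of the luminescence signal of 40% or more relative to plate controls, in a single-dose primary screen at 18.75 µM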
PPC-1+TRAIL kill: compounds killing PPC-1 cancer cells with TRAIL present, primary screen, TRAIL potentiator project, ATPLite luminescence, uHTS. cell killing (% activity), % at 4 µM or 5 µM. PPC-1 cells + TRAIL, ATPLite viability luminescence. actives 0.41% (n = 220,000);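 active means cell killing above 50% in the first pass at 4 µM, then a duplicate retest at 5 µM averaging 50% or more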
KKLEB tox: cytotoxicity in KKLEB CF airway cells, primary screen, cytotoxicity control for CF NF-kB inhibitor project, cell-based, uHTS, fluorescence assay plates | KKLEB CF airway cells viability, ATPlite luminescence, overnight; stronger effect = lower value; cells stimulated with P. aeruginosa culture filtrate | activity change (cytotoxicity), % at 5 µM | actives 0.36% (n = 360,000) | AID 602141, 2011;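 active means corrected activity change at or below -50% at 5 µM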
CF NFkB inh: inhibitors of PAF-induced NF-kB signaling, primary screen, cell-based, GFP fluorescence, uHTS. KKLEB NF-kB-GFP reporter, GFP fluorescence overnight. inhibition, % at 5 µM. actives 0.86% (n = 360,000);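 active means at least 50% inhibition at 5 µM, scaled per plate between neutral and stimulator controls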;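 further: PAF is a Pseudomonas aeruginosa culture filtrate used as stimulus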
Peg3 prom inh-1: Peg3 promoter-driven luciferase inhibitors, primary screen, cell-based, HeLa, luciferase luminescence; HeLa PEG-Prom luciferase reporter, overnight; inhibition, % at 20 µM; actives 1.7% (n = 360,000); AID 588405, 2011;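 active means inhibition of at least 50% at 20 µM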
C8 TRAIL sens: viability loss with TRAIL in NB7+C8 cells, primary screen, TRAIL sensitizer project, cell-based, ATPlite luminescence; inhibition (viability loss, TRAIL sensitization), % at 10 µM; actives 1% (n = 360,000);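 active means compounds causing at least 50% loss of cell viability in the single-dose screen, relative to plate controls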
Peg3 prom inh-2: Peg3 promoter reporter inhibitors, retest, confirmation, cell-based, HeLa, luciferase reporter, single concentration; shares compounds with Peg3 prom inh-1; HeLa PEG-Prom luciferase reporter, luminescence, overnight; inhibition, % at 20 µM; actives 84% (n = 1,300); AID 602417, 2012;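 active means at 20 µM dose, 40% or more inhibition averaged across four replicates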
Each line names hits and unclear results; the compound was inactive in the other large screens (follow-up assays come after a bar, where shown); ! = a repeat was not active. Sampled rows, rich in hits. Any-hit rate of the full collection: about 3.1%.

O=[N+]([O-])c1cc(Cl)ccc1N1CCCC1	none
CCN(CC(=O)NCc1cccs1)C(=O)c1ccc(-c2ccccc2F)o1	none (no result: PPC-1+TRAIL kill)
CNCC[C@H](Oc1cccc2ccccc12)c1cccs1	Peg3 prom inh-1 90 | Peg3 prom inh-2 92
CCc1nnc(NC(=O)c2ccc(S(=O)(=O)N3CCc4ccccc4C3)cc2)s1	none
CCN1C=C(C(C)=O)C(=O)CC1	none (no result: PPC-1+TRAIL kill)
[O-][n+]1c2ccccc2[n+]([O-])c2cc(O)ccc21	none (no result: PPC-1+TRAIL kill)
CN(C)CCNc1ncnc2c1ncn2[C@H]1CN(Cc2ccc(-c3ccccc3)cc2)C[C@@H](CO)O1	Peg3 prom inh-1 80 (no result: PPC-1+TRAIL kill) | Peg3 prom inh-2 75
CCCN(CCC)CCCNC(=S)Nc1ccc2nc(N3CCCC3)cc(C)c2c1	Peg3 prom inh-1 51 | Peg3 prom inh-2 71
C=CCn1c(COc2ccccc2)nnc1SC(C)C(=O)N/N=C/c1cc(Cl)ccc1O (configuration not stated)	Peg3 prom inh-1 60 | Peg3 prom inh-2 71
COc1cccc(-c2sc3ccc(OC)cc3c2-c2ccc(OCCN(C)C)cc2)c1	Peg3 prom inh-1 100 (no result: PPC-1+TRAIL kill) | Peg3 prom inh-2 71
O=c1c2ccccc2sc2nc(CCl)nn12	Peg3 prom inh-1 104 (no result: PPC-1+TRAIL kill) | Peg3 prom inh-2 93
O=C(Nc1cccc(Oc2ccccc2)c1)C1Cc2c(-c3ccco3)ccnc2O1 (configuration not stated)	none (no result: PPC-1+TRAIL kill)
Cc1ccc(S(=O)ONc2cccc(NOS(=O)c3ccc(C)cc3)c2)cc1 (configuration not stated)	none (no result: PPC-1+TRAIL kill)
C[C@H]1NC(=O)[C@]2(C)[C@@H](c3ccccc3)[C@H]3COc4ccccc4[C@H]3N2C1=O	none (no result: PPC-1+TRAIL kill)
COc1ccc(-c2cc3nc4n(c(=O)c3s2)CCC4)cc1	Peg3 prom inh-1 59, C8 TRAIL sens 71 | Peg3 prom inh-2 inactive
CCCCCCSc1cc(-c2nc3ccc(C)cn3c2NCCCC)ccc1OC	Peg3 prom inh-1 79 (no result: PPC-1+TRAIL kill) | Peg3 prom inh-2 93
COCCNC(=O)c1onc(CSc2ccccc2C)c1C(=O)O	none
OC[C@@H]1[C@@H](c2ccc(Cl)cc2)C(c2cccc(Cl)c2)=NN1c1ccccc1	Peg3 prom inh-1 54 (no result: PPC-1+TRAIL kill) | Peg3 prom inh-2 65
Clc1cccc(Cl)c1/C=N/Nc1c(Cl)cncc1Cl	none
CCCCC(=O)NC(c1ccc(N(CC)CC)cc1)c1ccc2cccnc2c1O (configuration not stated)	Peg3 prom inh-1 59 (no result: PPC-1+TRAIL kill) | Peg3 prom inh-2 70
COc1cccc(Nc2nc(C(N)C3CCCCC3)cs2)n1 (configuration not stated)	Peg3 prom inh-1 96 (no result: PPC-1+TRAIL kill) | Peg3 prom inh-2 63
Oc1ccc(C23CCCC2C2(CCCC2)c2ccc(O)cc2O3)c(O)c1 (configuration not stated)	Peg3 prom inh-1 51 (no result: PPC-1+TRAIL kill) | Peg3 prom inh-2 44
CC1=C(Nc2ccc(C(=O)O)cc2)C(=O)c2ccccc2C1=O	none (no result: PPC-1+TRAIL kill)
Cc1cccc(S(=O)(=O)NC(=O)C2(C)CCN2C(=O)c2sccc2C)c1 (configuration not stated)	none (no result: PPC-1+TRAIL kill)
CC(C)N1CCc2c(sc(NC(=O)c3cc4cc([N+](=O)[O-])ccc4s3)c2C(N)=O)C1	Peg3 prom inh-1 97 | Peg3 prom inh-2 98
Cc1ccsc1/C=N/Nc1cccc(C(=O)O)c1	HIF-2a inh 86, Peg3 prom inh-1 86 | Peg3 prom inh-2 74
CCc1ccc(NC(=O)CSc2nc3ccccc3c(=O)n2CCCN2CCC(C)CC2)cc1	Peg3 prom inh-1 93 | Peg3 prom inh-2 95
Fc1ccc(-c2nn(-c3ccccc3)cc2CNCc2ccccc2)cc1	Peg3 prom inh-1 62 | Peg3 prom inh-2 inactive
CCOc1cccc(-c2c(C(=O)N/N=C(\C)c3ccccn3)nnn2-c2nonc2N)c1	Peg3 prom inh-1 74 (no result: PPC-1+TRAIL kill) | Peg3 prom inh-2 64
O=C(NCc1ccccc1)c1cc(C2CCCCN2C(=O)c2ccc(Cl)cc2)on1 (configuration not stated)	none (no result: PPC-1+TRAIL kill)
CN(C)S(=O)(=O)c1ccc(N2CCCC2)c(C(=O)N2CCN(S(=O)(=O)c3ccc(F)c(F)c3)CC2)c1	none (no result: PPC-1+TRAIL kill)
COc1ccc(CC(N)c2csc(NC(=O)Nc3ccccc3C(C)(C)C)n2)cc1 (configuration not stated)	Peg3 prom inh-1 87 (no result: PPC-1+TRAIL kill) | Peg3 prom inh-2 76
CCN(CC)CCCCNc1ncc2cc(-c3cc(OC)cc(OC)c3)c(NC(=O)NC(C)(C)C)nc2n1	Peg3 prom inh-1 74 (no result: PPC-1+TRAIL kill) | Peg3 prom inh-2 77
COc1ccc(-n2c(O)c(/C=N/Nc3nc(C)cc(C)n3)c3ccccc3c2=O)cc1OC	Peg3 prom inh-1 56 | Peg3 prom inh-2 45
Cc1c(C(=O)N2CCC(C(N)=O)CC2)oc2ccc(Br)cc12	none (no result: PPC-1+TRAIL kill)
Cc1ccc2cccc(OCC(=O)Nc3cccc(S(=O)(=O)N4CCCC4)c3)c2n1	Peg3 prom inh-1 64 (no result: PPC-1+TRAIL kill) | Peg3 prom inh-2 64
C/C(=N\NC(=O)c1nnn(-c2nonc2N)c1CN1CCc2ccccc21)c1ccccc1O	Peg3 prom inh-1 55 (no result: PPC-1+TRAIL kill) | Peg3 prom inh-2 66
CCOC(=O)[C@@H]1[C@H]2COc3ccccc3[C@@H]2N2C(=O)N(c3cccc(F)c3)C(=O)[C@@]12C	none (no result: PPC-1+TRAIL kill)
CC(OC(=O)CN1C(=O)c2ccccc2C1=O)C(=O)NC1CCCCC1 (configuration not stated)	none (no result: PPC-1+TRAIL kill)
Nc1nonc1-n1nnc(C(=O)N/N=C/c2ccccc2)c1CN1CCc2ccccc21	none (no result: PPC-1+TRAIL kill)
CCCCc1cc(=O)oc2c(C)c(OCC(=O)N3C[C@H]4C[C@@H](C3)c3cccc(=O)n3C4)ccc12	none (no result: PPC-1+TRAIL kill)
C/C(=N\N=C(N)N)c1ccc(Cl)cc1Cl	Peg3 prom inh-1 71 | Peg3 prom inh-2 73
Cc1ccc(N2CCN(C(=O)C(=O)c3cccc(Br)c3)CC2)cc1	none (no result: PPC-1+TRAIL kill, KKLEB tox, CF NFkB inh, Peg3 prom inh-1)
O=C(C[C@H]1C[C@H](C(=O)N2CCCCC2)[C@@]2(CCc3ccccc3)c3[nH]c4ccc(Cl)cc4c3CCN2C1=O)NCCN1CCOCC1	Peg3 prom inh-1 80 (no result: PPC-1+TRAIL kill) | Peg3 prom inh-2 inactive
O=C(CCC(=O)N1CCOc2ccc(Cl)cc21)NCCCN1CCN(c2ccccc2F)CC1	none (no result: PPC-1+TRAIL kill)
